# Experimental data as given in PubChem BioAssay (NCATS).
# Values joined by “and” are separate entries in the source; they are usually repeats but may differ in a detail not shown here. Identical values can stand only once. Records with an inconclusive call do not appear. Where a call stands in place of a potency, no number is given. More than one record can exist for a structure, and the calls need not agree. Active and inactive are the calls of the source. Calls come from the whole dose curve; as a rule, active = well fitted curve in the direction sought with a large enough effect; inconclusive = small, poorly fitted or top-dose-only effect, or another doubt; inactive = no such curve, though single readings can be large; an effect the other way counts as inactive or inconclusive.
# Test: P-glycoprotein substrates identified in KB-3-1 adenocarcinoma cell line, qHTS therapeutic library screen (AID 1346986); note: nearly all actives have a fitted effect of over 60% in size
# Conditions: KB-3-1 parental cells viability, CellTiter-Glo, 72 h; at 44.5 µM (top of the series)
# Summary of the method: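 Using luminescence to quantify ATP, parental and P-gp-overexpressing KB cells were compared after 72 h compound titration. KB-8-5-11 was also run with the P-gp inhibitor tariquidar.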
row,Structure (SMILES),outcome
1,CCC(=O)O[C@]1(C(=O)SCF)[C@H](C)C[C@H]2[C@@H]3C[C@H](F)C4=CC(=O)C=C[C@]4(C)[C@@]3(F)[C@@H](O)C[C@@]21C,inactive
2,CC1=CC(=O)c2ccccc2C1=O,inactive
3,Cn1c(=O)c2c(ncn2CC(O)CO)n(C)c1=O (configuration not stated),inactive
4,CC1=NN(c2ccccc2)C(=O)C1,inactive
5,O=C(N[C@H](CO)[C@H](O)c1ccc([N+](=O)[O-])cc1)C(Cl)Cl,inactive
6,Cc1cc(NS(=O)(=O)c2ccc(N)cc2)no1,inactive
7,Nc1nc(F)nc2c1ncn2[C@@H]1O[C@H](CO)[C@@H](O)[C@@H]1O,inactive
8,O=S(=O)(c1cccc2cnccc12)N1CCCNCC1,inactive
9,Cc1oc(=O)oc1CN1CCN(c2cc3c(cc2F)c(=O)c(C(=O)O)c2n3C(C)S2)CC1 (configuration not stated),inactive
10,CNNCc1ccc(C(=O)NC(C)C)cc1,inactive
11,CC(C(=O)O)c1ccc2c(c1)CC(=O)c1ccccc1S2 (configuration not stated),inactive
12,CC(C)OC(=O)C(C(=O)OC(C)C)=C1SC=CS1,inactive
13,COc1ccc(-c2ccc3cc(C(=O)O)ccc3c2)cc1C12CC3CC(CC(C3)C1)C2,inactive
14,O=NN(CCCl)C(=O)NC1CCCCC1,inactive
15,O=C(O)CCn1c2c(c3ccccc31)C[C@H](NS(=O)(=O)c1ccc(F)cc1)CC2,inactive
16,NS(=O)(=O)c1cc2c(cc1Cl)NC(C(Cl)Cl)NS2(=O)=O (configuration not stated),inactive

# Test: P-glycoprotein substrates identified in KB-8-5-11 adenocarcinoma cell line, qHTS therapeutic library screen (AID 1346987); note: nearly all actives have a fitted effect of over 65% in size; note: potency is the fitted concentration of half-maximal effect
# Conditions: KB-8-5-11 (P-gp overexpressing) viability, CellTiter-Glo, 72 h; series mostly up to 44.5 µM; activity change, negative = cytotoxicity: at the top concentration
# Summary of the method: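 Human cervical adenocarcinoma KB-8-5-11 cells, selected in colchicine to over-express P-gp and assayed without it, were exposed for 72 h to titrated compounds. An ATP-based luminescent viability signal gave AC50.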
Structure (SMILES),Potency,outcome,"activity change, negative = cytotoxicity"
O=C(O)c1cn(C2CC2)c2cc(N3CCNCC3)c(F)cc2c1=O,inactive,,
Cc1cccc(N(C)C(=S)Oc2ccc3ccccc3c2)c1,inactive,,
NC1(c2ccc(-c3nc4ccn5c(=O)[nH]nc5c4cc3-c3ccccc3)cc2)CCC1,11.6 µM (active),,
CNS(=O)(=O)CCc1ccc2[nH]cc(C3CCN(C)CC3)c2c1,inactive,,
CNC(=O)c1cc(Oc2ccc(NC(=O)Nc3ccc(Cl)c(C(F)(F)F)c3)cc2)ccn1,11.8 µM (active) and 8.2 µM (active) and 6.51 µM (active),,
NC(=O)c1cccc(N)c1,,inactive,
Cc1noc(NS(=O)(=O)c2ccc(N)cc2)c1C,inactive,,
COc1c(N2CCNC(C)C2)c(F)cc2c(=O)c(C(=O)O)cn(C3CC3)c12 (configuration not stated),inactive,,
CC1=C(C(=O)O)N2C(=O)[C@@H](NC(=O)C(N)c3ccccc3)[C@H]2SC1 (some centres not stated),,,1.22% (inactive)
Cc1ccnc2c1NC(=O)c1cccnc1N2C1CC1,inactive,,
COc1cnc(NS(=O)(=O)c2ccc(N)cc2)nc1,inactive,,
CCn1cc(C(=O)O)c(=O)c2cc(F)c(N3CCNCC3)cc21,inactive,,
COc1cc(NS(=O)(=O)c2ccc(N)cc2)nc(OC)n1,inactive,,
CCOCC(O)COc1ccc(NC(=O)CC[S+](C)C)cc1 (configuration not stated),inactive,,
CCN(CC)CCn1c(=O)c(Cc2ccc(OC)cc2)nc2ccccc21,inactive,,
CCN1CCCC1CNC(=O)c1cc(S(N)(=O)=O)ccc1OC (configuration not stated),,inactive,
CCC(=O)O[C@]1(C(=O)SCF)[C@H](C)C[C@H]2[C@@H]3C[C@H](F)C4=CC(=O)C=C[C@]4(C)[C@@]3(F)[C@@H](O)C[C@@]21C,inactive,,
CC1=CC(=O)c2ccccc2C1=O,,inactive,

Structure (SMILES),Potency,outcome,"activity change, negative = cytotoxicity"
COc1cc2c(Nc3ccc(Br)cc3F)ncnc2cc1OCC1CCN(C)CC1,,,-10.7% (inactive)
Cn1c(=O)c2c(ncn2CC(O)CO)n(C)c1=O (configuration not stated),inactive,,
CC1=NN(c2ccccc2)C(=O)C1,inactive,,
O=C(N[C@H](CO)[C@H](O)c1ccc([N+](=O)[O-])cc1)C(Cl)Cl,,,5.27% (inactive)
Cc1cc(NS(=O)(=O)c2ccc(N)cc2)no1,inactive,,
COc1cc([C@@H]2c3cc4c(cc3[C@H](O)[C@H]3COC(=O)[C@H]23)OCO4)cc(OC)c1OC,130 nM (active) and 11.8 nM (active),,
Nc1nc(F)nc2c1ncn2[C@@H]1O[C@H](CO)[C@@H](O)[C@@H]1O,inactive and 662 nM (active),,
O=S(=O)(c1cccc2cnccc12)N1CCCNCC1,inactive,,
Cc1oc(=O)oc1CN1CCN(c2cc3c(cc2F)c(=O)c(C(=O)O)c2n3C(C)S2)CC1 (configuration not stated),inactive,,
CNNCc1ccc(C(=O)NC(C)C)cc1,inactive,,
CC(C(=O)O)c1ccc2c(c1)CC(=O)c1ccccc1S2 (configuration not stated),inactive,,
CC(C)OC(=O)C(C(=O)OC(C)C)=C1SC=CS1,inactive,,
COc1ccc(-c2ccc3cc(C(=O)O)ccc3c2)cc1C12CC3CC(CC(C3)C1)C2,13 µM (active) and inactive,,
COc1cc2nc(N3CCCN(C)CC3)nc(NC3CCN(Cc4ccccc4)CC3)c2cc1OC,9.35 µM (active),,
O=NN(CCCl)C(=O)NC1CCCCC1,inactive,,
CC(C)C[C@H](NC(=O)[C@H](CCc1ccccc1)NC(=O)CN1CCOCC1)C(=O)N[C@@H](Cc1ccccc1)C(=O)N[C@@H](CC(C)C)C(=O)[C@@]1(C)CO1,9.2 µM (active),,
O=C(O)CCn1c2c(c3ccccc31)C[C@H](NS(=O)(=O)c1ccc(F)cc1)CC2,inactive,,
NS(=O)(=O)c1cc2c(cc1Cl)NC(C(Cl)Cl)NS2(=O)=O (configuration not stated),inactive,,
